Several values for one entry are separate records, joined by “and”; a condition that tells them apart may be missing. Identical values can stand only once.
System: H9c2
Test: protection of cardiomyocytes from stress damage, SAR follow-up, cell-based, panel, H9c2 and HL-1, ATP luminescence, set 2 (AID 651871);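 further: cells exposed to stressor for 2 h before ATP readout; reference of the scale not given here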
Settings: H9c2/HL-1 cardiomyocytes, H2O2 oxidative stress; with H2O2, run 3, at 79 µM (top of the series)

Compound	activity (protection/inhibition)
COc1ccc2nc(-c3cc(OC)c(OC)c(OC)c3)cc(C(=O)NCC(=O)Nc3ccc(C(C)=O)cc3)c2c1	91.8% and 76.1%
CCOC(=O)c1cccc(NC(=O)CNC(=O)c2cc(-c3cc(OC)c(OC)c(OC)c3)nc3ccccc23)c1	99%
COc1cc(-c2cc(C(=O)Nc3cccc(C(=O)NCc4ccccc4)c3)c3ccccc3n2)cc(OC)c1OC	95.7%
COc1ccc2c(c1OC)C(=O)N1c3ccccc3C(=O)N(Cc3cccc(Cl)c3Cl)C21 (centres undefined)	77.5% and 104% and 43.3%

— PubChem BioAssay AID651871 (Sanford-Burnham Center for Chemical Genomics, 2012)
